# Laboratory results as given in PubChem BioAssay (NCI).
# About 79,000 compounds went through this panel and 15% of them were active in at least one assay; those are over-represented in the sample as a whole. Values without a mark were called inactive. The source made the active and inactive calls. No stated cut-off is given here; in the data, active means growth inhibition above about 70%; inactive means the rest.
# Legend:
# [1] = NCI Yeast Anticancer Drug Screen. Data for the rad50 strain (AID 155);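 further: 0% = growth of vehicle-only cultures of the same strain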; conditions: S. cerevisiae rad50 strain growth inhibition; at 50.0 µM; hits give high values
# Outline: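 Genetically altered yeast (DNA repair pathway); compound treatment; growth inhibition vs vehicle ctrl.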
# [2] = NCI Yeast Anticancer Drug Screen. Data for the mec2-1 strain (AID 157); conditions: S. cerevisiae mec2-1 strain, at 50.0 µM, hits give high values
# Outline: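 Yeast mec2-1 mutant treated with compound. Readout: growth inhibition vs vehicle controls.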
# [3] = NCI Yeast Anticancer Drug Screen. Data for the sgs1 mgt1 strain (AID 161);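 further: 0% = growth of cultures given vehicle only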; conditions: S. cerevisiae sgs1 mgt1 strain, at 50.0 µM, hits give high values
# Outline: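 Mutant yeast exposed to compound; growth scored against vehicle-only wells.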
# [4] = NCI Yeast Anticancer Drug Screen. Data for the cln2 rad14 strain (AID 165);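 further: 0% = growth equal to vehicle treated cultures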; conditions: S. cerevisiae cln2 rad14 strain, at 50.0 µM, hits give high values
# Outline: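 cln2 rad14 yeast strain; compound exposure; growth inhibition read vs vehicle controls.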
# [5] = NCI Yeast Anticancer Drug Screen. Data for the bub3 strain (AID 167); conditions: S. cerevisiae bub3 mutant strain, at 50.0 µM, hits give high values
# Outline: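 Yeast carrying a defined mutation is treated with each compound, and growth is compared with that of vehicle-exposed cells to give inhibition.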
# [6] = NCI Yeast Anticancer Drug Screen. Data for the mlh1 rad18 strain (AID 175); conditions: S. cerevisiae mlh1 rad18 strain growth inhibition; at 50.0 µM; hits give high values
# Outline: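 Yeast w/ defined DNA-repair lesions; compound exposure; growth vs vehicle controls → % inhibition.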
SMILES,growth inhibition [1],growth inhibition [2],growth inhibition [3],growth inhibition [4],growth inhibition [5],growth inhibition [6]
NS(=O)(=O)c1ccc(N=Nc2ccc([As](=O)(O)O)cc2)cc1,43%,6.6%,18.6%,19.2%,3.45%,19.9%
O=P(c1ccccc1)(c1ccccc1)c1ccccc1.O=P(c1ccccc1)(c1ccccc1)c1ccccc1.O=S(=O)(O)O.[Fe],-8.3%,3.45%,9.35%,17.6%,23.6%,8.2%
O=C(O)CCc1ccc(NP(=O)(Oc2ccccc2)N(CCCl)CCCl)cc1 (centres undefined),8.05%,6.65%,15.1%,14.7%,2.3%,-20.2%
CC1(C)N=C(N)N=C(N)N1c1ccc(CCCCc2cc(Cl)ccc2S(=O)(=O)F)c(Cl)c1,99.3% (active),99.7% (active),99.5% (active),98.4% (active),98.5% (active),99.6% (active)
ClCCN(CCCl)c1ccc(C=Nc2ccccc2)cc1,34.5%,21.1%,59.6%,12.2%,2%,28.6%
NC(=O)Nc1cc(NC(N)=O)cc(N(CCCl)CCCl)c1,-7%,-19.7%,-20.1%,-7.15%,-15.7%,-24.1%
O=C(O)C(CP(=O)(O)O)=C(Cl)Cl,-21.4%,12.3%,-13.9%,-8.95%,-6.15%,-9.75%
SCCS,-20.1%,-5.2%,-14.6%,-5.6%,-27.7%,-25.7%
O=C(Nc1ccccc1)c1ccc([As](c2ccc(C(=O)Nc3ccccc3)cc2)c2ccc(C(=O)Nc3ccccc3)cc2)cc1,-8.9%,-7%,-4.85%,-23.9%,-19.2%,-33.5%
CC(C)C(Br)C(=O)O (centres undefined),-6.85%,-16.6%,-21.1%,-41.5%,-9.5%,2.1%
CSC(=S)N(C)c1nc(=[N+](C)C)ss1,-12.8%,-1.2%,-9.8%,-32.4%,-2.25%,27.3%
CC1(C)C(=O)N(O)C(C)(C)N1N=O,1.95%,13.4%,18.1%,28.4%,15.4%,19.6%
O=[N+]([O-])C1CCC(O)C([N+](=O)[O-])C1 (centres undefined) (tested in a mixture with another compound),71.8% (active),37.7%,93.7% (active),69.3%,13.6%,86.8% (active)
N#CC(C#N)=Cc1ccccc1[N+](=O)[O-],41.9%,17.2%,8.3%,25.6%,39.8%,29.7%
O=C(COc1ccccc1Cl)Nc1ccc[n+](Cc2ccc(S(=O)(=O)F)cc2)c1,-20.9%,-21.2%,2.9%,-42.2%,-3.15%,-0.7%
CCOP(=O)(OCC)C(O)C(C)C (centres undefined),3.5%,16.9%,5.2%,-19.8%,7.5%,0.35%
CP1(=O)CC23CCCCC2(C1)O3 (centres undefined),2%,-29.9%,-3.3%,-44.2%,-15%,-7.9%
N#Cc1ccc(C(Cl)(Cl)Cl)cc1,1.5%,-17.6%,-5.8%,-25.4%,-3.15%,-5.65%
COC(=O)C1(O)c2ccccc2N=C2C1CCN2C (centres undefined),15.1%,-11.4%,-8.85%,6.4%,6.3%,16.9%
COc1cc(CC(N)c2ccccc2)ccc1O (centres undefined),-7.65%,2.45%,11.8%,-20.8%,2.1%,-18.8%

SMILES,growth inhibition [1],growth inhibition [2],growth inhibition [3],growth inhibition [4],growth inhibition [5],growth inhibition [6]
CNN(C)P(=O)(Oc1ccccc1)N(C)NC,5.5%,-7.3%,-9.15%,7.9%,-2.1%,-5.15%
O=c1c(O)c(-c2ccccc2)oc2ccccc12,12.6%,14.8%,35.5%,15.6%,42.5%,34.8%
CC(C)N=Cc1ccccc1O.CC(C)N=Cc1ccccc1O.[Ni],51.3%,1.1%,48.6%,-4.45%,7.05%,22.2%
O=C1NC(=O)C(O)(Cc2ccccn2)C(=O)N1,9.9%,6.45%,13.5%,13.2%,-21.1%,-6.65%
CCCCCC(C)C1C(=O)NC(=O)NC1=O (centres undefined),6.4%,12.9%,2.65%,5.7%,7.8%,-6%
CC(Oc1ccc([N+](=O)[O-])cc1Cl)C(=O)Nc1ccc(S(=O)(=O)F)cc1 (centres undefined),-12.8%,-14.4%,-9.4%,4%,0.2%,-12.6%
O=[N+]([O-])NC1=NCCN1CCCl,-17.2%,-13.6%,-4.6%,-25.1%,-12.6%,9.15%
OCCCNCc1cccnc1,9.55%,-3.05%,-0.75%,29.2%,-3.8%,25.9%
CCOC(=O)C1=C(C)/C(=C\c2[nH]c(C)c(C(=O)OCC)c2C)N=C1C,8.95%,13.7%,23%,8.95%,19.5%,19.9%
CC(=O)c1cn(Cc2ccccc2)c2ccccc12,5.75%,-14.2%,-6.7%,-73.5%,-19.6%,-2.9%
CNCCc1ccc(O)cc1,-9.2%,-1.85%,-0.75%,-23.3%,1.35%,-0.65%
Cn1cc(C(=O)C[n+]2ccccc2)c2ccccc21,-20.4%,-0.45%,-18.3%,3.7%,-30.1%,-5.45%
CC(C)OP(=O)(OC(C)C)C(N(C)C)P(=O)(OC(C)C)OC(C)C.[Cl][Sn]([Cl])([Cl])[c]1ccccc1,-10.9%,-10.2%,2.1%,28.8%,7.85%,1.5%
CC(C)=CC1CC(=[N+]=[N-])C(=O)C1(C)C (centres undefined),33.5%,7.1%,17%,16.9%,4.05%,28.6%
C=CCOCC1CO1 (centres undefined),9.1%,-5.1%,11.1%,-8.6%,-1.7%,15.8%
CCOC(=O)CC(=O)CCl.[Cu+2],-14.9%,-8.9%,-40.4%,-31.6%,-15.9%,-3.2%
O=S(=O)(c1ccccc1)N1CC1CI (centres undefined),3.45%,2.7%,13.9%,10.6%,7.9%,1.75%
CCC(CN)c1ccccc1 (centres undefined),13.6%,-0.85%,2.75%,0.65%,-14.4%,-9.4%
CCc1cc[c]([Sb](=[O])([OH])[OH])cc1,3.5%,-7.15%,9.1%,22.5%,4.1%,3.2%
